PubChem BioAssay AID720648 (The Scripps Research Institute Molecular Screening Center, 2013)
Hit rate of the full screen: of about 370,000 compounds, about 3,100 (0.84%) were called active.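 Rule for the calls: active = inhibition above the mean of compounds lying between control limits plus 3 SD, set per campaign (cut at about 8.5% in these data); inactive = the rest.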 Many of the other results were omitted from the sample, so actives are more common in it than they were.

Molecular target: Disintegrin and metalloproteinase domain-containing protein 17 (Homo sapiens) (UniProt P78536)
Sequence (P78536 215-824 limits assumed): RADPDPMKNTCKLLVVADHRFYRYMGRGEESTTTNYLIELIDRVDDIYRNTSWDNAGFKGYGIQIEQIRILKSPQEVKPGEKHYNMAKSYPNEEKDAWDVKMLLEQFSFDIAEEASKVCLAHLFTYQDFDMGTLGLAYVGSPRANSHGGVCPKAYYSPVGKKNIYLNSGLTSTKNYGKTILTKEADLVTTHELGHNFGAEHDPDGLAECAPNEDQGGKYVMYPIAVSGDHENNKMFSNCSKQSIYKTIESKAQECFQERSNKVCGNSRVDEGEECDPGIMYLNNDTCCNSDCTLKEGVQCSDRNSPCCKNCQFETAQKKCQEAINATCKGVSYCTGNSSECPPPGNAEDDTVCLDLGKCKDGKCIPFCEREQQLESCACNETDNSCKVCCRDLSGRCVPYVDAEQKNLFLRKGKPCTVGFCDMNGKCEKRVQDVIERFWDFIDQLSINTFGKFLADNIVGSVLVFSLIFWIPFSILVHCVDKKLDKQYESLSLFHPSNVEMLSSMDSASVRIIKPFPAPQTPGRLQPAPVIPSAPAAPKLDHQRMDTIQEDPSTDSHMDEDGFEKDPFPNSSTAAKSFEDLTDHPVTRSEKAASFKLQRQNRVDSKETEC
Test: inhibition of ADAM17 peptide cleavage – biochemical, QFRET, primary screen (AID 720648);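 note: 0% = DMSO-only wells as the low control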
Conditions: recombinant ADAM17, EDANS/DABCYL FRET peptide cleavage; at 6.95 µM; stronger effect = higher value

Compound	inhibition
CCn1c(SCC(C)=O)nc2sc3c(c2c1=O)CCCC3	-1.68% (inactive)
O=C(OCC#CCSc1nnc(-c2ccco2)o1)c1ccc(F)cc1	-3.45% (inactive)
CCOC(=O)[C@@]12CN(C(=O)OC(C)(C)C)CC=C1N(Cc1ccc(OC)cc1)C(=O)[C@H]2CC(=O)NCc1ccc(OC)c(OC)c1	1.15% (inactive)
COc1cccc(NC(=O)C/C(C)=N/NC(=O)C2CCCCC2)c1	-3.38% (inactive)
O=C(NC1CCCCN(Cc2cccc(C(F)(F)F)c2)C1=O)c1ccccc1I (stereo unspecified)	-0.37% (inactive)
C=CCC[C@@H](Cc1ccc(F)cc1)C(=O)OC[C@@H](C)NC(=O)[C@H](CC=C)CC(=O)N(CCO)Cc1ccccc1	0.31% (inactive)
CC(NCc1ccco1)C(=O)N1CCCCC1 (stereo unspecified)	0.39% (inactive)
Cc1cccc(N2C(=O)N3[C@H](c4ccc(F)cc4)[C@@H]4C(=O)N(C5CCCCC5)C(=O)[C@@H]4[C@]3(Cc3ccccc3)C2=O)c1	1.18% (inactive)
CCN1C(=O)[C@H]2[C@@H](c3ccc(C)cc3)N3C(=O)N(c4cccc(Br)c4)C(=O)[C@@]3(CC)[C@H]2C1=O	1.14% (inactive)
COC(=O)[C@]12C[C@H](CC(=O)N3CCOCC3)C(=O)N(Cc3ccc(Cl)cc3Cl)C1=C[C@H](COCc1ccccc1)O[C@@H]2C	0.56% (inactive)
C=C(C)C#CC(Cc1ccccc1)N(CC1CC1)/C(N)=N/C(=O)OCc1ccccc1 (stereo unspecified)	-26.4% (inactive)
CCS(=O)(=O)Nc1ccc(C2=NN(S(=O)(=O)c3ccc(F)cc3)C(c3ccco3)C2)cc1 (stereo unspecified)	3.46% (inactive)
CC(C)N(C(=O)[C@H]1C[C@H](CC(=O)NCCC2=CCCCC2)C(=O)N2CCc3c([nH]c4cc(CCC(=O)N(C)C)ccc34)[C@]12C)C(C)C	-3.26% (inactive)
CCOC(=O)[C@]12CCCC3=C1N(CCC3)C(=O)[C@@H](CC(=O)NCc1cccs1)C2	0.06% (inactive)
NNC(=O)C1CCCn2c1nc1sc3c(c1c2=O)CCCC3 (stereo unspecified)	11.2% (active)
CCC(=O)OCCCN1C(=O)CCC12CCC(c1ccccc1)CC2 (stereo unspecified)	0.25% (inactive)
CCC(CO)Nc1cccc2c1S(=O)(=O)N(Cc1cn(Cc3ccccc3C(F)(F)F)nn1)Cc1ccccc1O2 (stereo unspecified)	-3.41% (inactive)
O=C(Cc1ncc(C(F)(F)F)cc1Cl)Nc1cccc(Br)c1	10.2% (active)
COc1ccc(N2CCN(CCNS(=O)(=O)c3ccc(Cl)s3)CC2)cc1	-0.88% (inactive)
O=C(CSc1nc(-c2ccccc2)cs1)Nc1cccc([N+](=O)[O-])c1	8.67% (active)
COc1cc(/C=C/C(=O)n2cnc3ccccc32)cc(OC)c1OC	-11.9% (inactive)
O=C(COC(=O)c1ccccn1)Nc1cccc2ccccc12	-0.52% (inactive)

Compound	inhibition
CC1(C)C=Cc2c(ccc3c2OC[C@@H](c2ccc(O)cc2O)C3)O1	19.4% (active)
C[C@H](CO)N1C[C@H](C)[C@@H](CN(C)C(=O)C2CCCCC2)OCc2cnnn2CCCC1=O	3% (inactive)
O=C1/C(=C\c2ccsc2)NC(=S)N1c1ccccc1	9.7% (active)
CCCCCCN1C[C@@H](O)[C@H](n2cc(COC(=O)c3ccccc3)nn2)C[C@@H]1c1ccc(Cl)cc1	-1.65% (inactive)
NS(=O)(=O)c1ccc(NC(=O)COC(=O)C2(c3ccc(F)cc3)CCCC2)cc1	10.8% (active)
COc1ccc(C(=O)C2CCCN(C(=O)c3cnsn3)C2)c(C)c1 (stereo unspecified)	-4.24% (inactive)
C=CCN1C(=O)[C@@H](CC(=O)NCCCCc2ccccc2)[C@]2(C(=O)OCC)CCCCC/C=C/12	3.44% (inactive)
CCCCNC(=O)C[C@H]1C(=O)N(Cc2ccc(OC)cc2)C2=CCCC[C@@]21C(=O)OCC	-4.97% (inactive)
COc1cc(NC(=O)c2cc(-c3ccc(F)cc3OC(C)C)n[nH]2)cc(OC)c1OC	3.11% (inactive)
O=C(NCC1COc2ccccc2O1)c1ccc(NC(=O)c2cc(F)ccc2F)cc1 (stereo unspecified)	2.47% (inactive)
O=C(CSc1ccccc1)Nc1cc(Cl)ccc1Oc1ccccc1	2.94% (inactive)
O=C(Nc1nc2ccc(Cl)cc2s1)c1cc(-c2ccc(Cl)cc2)nc2ccccc12	-5.76% (inactive)
CC(C)(C)[C@H]1C=C(C(=O)NCc2ccccc2)O[C@@H](OCc2ccc(CO)cc2)C1	2.4% (inactive)
CCOC(=O)c1cccc(NC(=O)CN(c2ccc(C)cc2)S(=O)(=O)c2c(C)noc2C)c1	7.3% (inactive)
CN(C)CC(=O)N[C@@H]1C[C@@H]2O[C@H](CO)CC[C@@H]2O[C@@H]1CCc1ccc(C#Cc2ccccc2)cc1	3.01% (inactive)
CC(CCN1CCC(C(O)(c2ccccc2)c2ccccc2)CC1)Oc1ccc([N+](=O)[O-])cc1Cl (stereo unspecified)	6.8% (inactive)
COc1ccc(C#CCNCc2ccc(OC)cc2OC)cc1	-5.67% (inactive)
N/C(Cc1ccc([N+](=O)[O-])cc1)=N\OC(=O)COc1ccc2ccccc2c1	10.8% (active)
COc1ccc(F)cc1S(=O)(=O)N1CCCCC1	-4.65% (inactive)
CC(=O)c1ccc(Cc2ncc(C(F)(F)F)cc2Cl)s1	-2.56% (inactive)
O=C(CCCCCN1C(=O)C2C3C=CC(C3)C2C1=O)Nc1ccccn1 (stereo unspecified)	2.59% (inactive)
C[C@@H]1CN([C@H](C)CO)C(=O)CCCn2nncc2CO[C@@H]1CN(C)C(=O)OCc1ccccc1	-3.01% (inactive)

Compound	inhibition
CC(=O)OC12CCCN(C1)/C(=C/c1ccncc1)C2 (stereo unspecified)	-1.16% (inactive)
CCOc1ccc(OCC)c(-c2c(=O)n(OCc3ccc(Cl)cc3)c3ccccc3[n+]2[O-])c1	9.36% (active)
C[C@@]12C(=O)N(c3cccc(Br)c3)C(=O)N1[C@H](c1ccc(Cl)cc1)[C@@H]1C(=O)N(C3CCCCC3)C(=O)[C@@H]12	13.3% (active)
CCC(c1ccc(NC(=O)OC(C)(C)C)cc1)c1cc(OC)cc(OC)c1 (stereo unspecified)	3.59% (inactive)
C=CCC[C@@H](Cc1ccc(F)cc1)C(=O)OC[C@H](Cc1c[nH]c2ccccc12)NC(=O)[C@@H](CC=C)CC(=O)N(CCO)Cc1ccccc1	20.9% (active)
COc1ccc(-c2ccc(CN3C(CC(C)C)C(=O)N(Cc4cn(CC5CCCCC5)nn4)CCS3(=O)=O)cc2)cn1 (stereo unspecified)	3.81% (inactive)
COc1ccc(NC(=O)COC(=O)CNC(=O)C2CCCCC2)cc1	-0.83% (inactive)
CC1Cc2ccccc2N1S(=O)(=O)c1cccc(C(=O)NCC(c2ccco2)N2CCCC2)c1 (stereo unspecified)	-2.28% (inactive)
O=C(CSc1nc2ccccc2n1Cc1ccccc1Cl)N/N=C\c1c[nH]c2ccccc12	4.92% (inactive)
CCOc1c(Br)cc(/C=C2\C(=O)N(CCC#N)N=C2C)cc1OC	8.65% (active)
CN(CC(=O)Nc1ccc(S(=O)(=O)N2CCCC2)cc1)Cc1ccc(Cl)c(Cl)c1	4.22% (inactive)
O=C(Nc1cc(F)cc(F)c1)OC1CCC12CCC(c1ccccc1)CC2 (stereo unspecified)	3.79% (inactive)
COc1ccc(CC(N)c2csc(NC(=O)NC(c3ccccc3)c3ccccc3)n2)cc1 (stereo unspecified)	8.79% (active)
CC(C)(C)c1ccc(S(=O)(=O)NCC2CCN(C(=O)C(=O)c3cc4ccccc4o3)CC2)cc1	9.75% (active)
Cc1cc(NC(=O)CN2C(=O)NC(CC(C)C)C2=O)no1 (stereo unspecified)	10.8% (active)
COc1ccc(C(=O)C2CCCN(S(=O)(=O)c3cccc(C)c3)C2)c(C)c1 (stereo unspecified)	12.6% (active)
COC(=O)c1ccccc1Sc1c(/C=N/OCc2ccc(Cl)cc2)c(C(F)(F)F)nn1C	-4.94% (inactive)
COc1ccc(-n2c(SCC(=O)NC3CCCC3)nnc2-c2ccncc2)cc1	-3.54% (inactive)
COc1ccc(Cl)cc1NC(=O)COC(=O)c1ccc(Br)o1	-0.97% (inactive)
COc1ccc(CNS(=O)(=O)c2cc(-c3cc(C)no3)ccc2C(C)C)cc1	3.19% (inactive)
O=C(c1ccccc1)c1ccc(-c2ccccc2C(=O)NC2CCCCN(Cc3ccc(Cl)cc3)C2=O)cc1 (stereo unspecified)	-0.61% (inactive)
Cc1ccc(OCCOc2cccc(/C=N/NC(N)=O)c2)cc1	-1.45% (inactive)

Compound	inhibition
Cn1nc(C(F)(F)F)c2cc(C(=O)N3CCOCC3)sc21	-1.03% (inactive)
C=CC(COCc1ccccc1)N(CC(=O)OC)S(=O)(=O)c1cc(Br)ccc1OC (stereo unspecified)	9.3% (active)
COc1cc(C2C(C(=O)c3ccco3)=C(O)C(=O)N2c2cc(C)on2)ccc1OCc1ccccc1 (stereo unspecified)	-1.07% (inactive)
COC(=O)[C@]12C[C@H](CC(=O)N3CCN(C(=O)C4CC4)CC3)C(=O)N(CCC3=CCCCC3)C1=C[C@H](C(C)C)O[C@@H]2C1CC1	-8.05% (inactive)
Cc1ccc(C2=CCN(C)C(=O)N2c2ccc(Cl)cc2)cc1	0.02% (inactive)
O=C1CC(c2ccc3c(c2)OCO3)N=C2N(CC3CC3)C/C(=C/c3ccccc3)N12 (stereo unspecified)	-2.87% (inactive)
O=C(OCc1ccc(-c2ccccc2)cc1)c1cccc(O)c1	9.14% (active)
CC1Cc2ccccc2N1S(=O)(=O)c1cccc(C(=O)OCC(=O)N2CCOCC2)c1 (stereo unspecified)	-5.91% (inactive)
O=C1[C@H]2[C@@H](c3ccc(C(F)(F)F)cc3)N[C@]3(CCCN(Cc4ccc(Cl)cc4)C3=O)[C@H]2C(=O)N1Cc1ccccc1	6.3% (inactive)
N/C(Cc1ccc([N+](=O)[O-])cc1)=N\OC(=O)C1CCCCC1	-3.25% (inactive)
CC(C)(C)c1ccc(CSc2nnc(-c3cccs3)o2)cc1	-1.78% (inactive)
C=CCN1C(=O)[C@@H](CC(=O)N2CCN(C(=O)OCC)CC2)[C@]2(C(=O)OCC)CCCCC/C=C/12	-4.2% (inactive)
CCCCN1CCN(C(=O)c2ccc3c(c2)NC(=O)C(C)(C)O3)CC1	1.41% (inactive)
COc1ccccc1C(=O)NC(=S)NC12CC3CC(CC(C3)C1)C2	-0.66% (inactive)
CCC(=O)OCc1c(C(F)(F)F)nn(C)c1Oc1cccc(C(F)(F)F)c1	-2.77% (inactive)
CN(C(=O)c1cccc(NC(=O)Cc2cccc([N+](=O)[O-])c2)c1)C1CCCCC1	10.3% (active)
Cc1cc(C)c(C#N)c(SCc2ccc3c(c2)OCO3)n1	-0.68% (inactive)
Cc1cc(C)nc(NC(=S)N2CCN(c3ccc(C(F)(F)F)cn3)CC2)c1	-0.9% (inactive)
Cc1ccc(-n2c(SCC(=O)Nc3ccc(S(=O)(=O)Nc4nccs4)cc3)nnc2-c2ccccn2)cc1	2.5% (inactive)
Cc1cc(=O)[nH]c(SCC(=O)Nc2ccc(Cl)cc2C)n1	3.04% (inactive)
